We go through six molecules from article PMC12136788.

To fix the notation:
T1: UNK ZnF1-3 (human, UniProt Q9C0B0 31-174)
T1 sequence: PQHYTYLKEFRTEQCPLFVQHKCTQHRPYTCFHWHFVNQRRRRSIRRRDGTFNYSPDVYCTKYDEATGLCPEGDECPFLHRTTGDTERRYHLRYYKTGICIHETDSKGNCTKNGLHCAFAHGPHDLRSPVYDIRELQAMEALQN

B1: chrX:12734859:12734860:+_ENSMUSG00000031010_ENSMUST00000089302|mus_hu|motif|central (ssRNA)
RNA: GGGAGUUCUACAGUCCGACGAUCAUCACUGGCAGAGCCACGGACUACUUUCUUUGUGUGAAAUCCUGUAGUAAAGAGGAACCGGGCAGCAAGUUGAAUACUGAUCAUAGUGAUUUCUUCUGCUUCAGGCAACAGGUGAUCUUGCAACAGAGGAUUGAGCAUCA
B2: chr8:21961785:21961786:+_ENSG00000158863_ENST00000289921|hu_mus|FALSE|FALSE (ssRNA)
RNA: GGGAGUUCUACAGUCCGACGAUCCCAUGCAAAUGCCAAAGUGCAUUGAGUAUUGCCCAGCCUCUCAAACGAGUACAAAUCUCAAGUGUAGACCCACUCCACCAAGAUCUGCUCCUGUCCCACACCAGCACCCAUGUGUACUCACAACAGAGGAUUGAGCAUCA
B3: 131934741_131943559_139_3pUTR_ENSG00000108010_ENST00000331244|human|control|control (ssRNA)
RNA: GGGAGUUCUACAGUCCGACGAUCUUCUUUAGCUAACUCUGCCAUAACUUCGUUCAUCUGUGCACACUGUGGAGCCCAUGGUGCCCAGAAAUGGACCACAAGGAGGGACUUGGCUUUGAGGCGCAGCAGCUCCUCAAACUGCCCCAACAGAGGAUUGAGCAUCA
B4: 88753824_88753944_1043_CDS_ENSMUSG00000053333_ENSMUST00000065694|mouse|control|control (ssRNA)
RNA: GGGAGUUCUACAGUCCGACGAUCGGCAAAAUUACAGUCCUCCUUCCAGUCUAUGAUGCGGCAGAUGAACAGCGUGUUGGCAAAGUCUUUAGGUCGGGUCAUGAAGUCCUGGGGACAGUCCUUGAGAGGUACGUAAAUUCUAGGCAACAGAGGAUUGAGCAUCA
B5: chr5:108714581:108714582:-_ENSG00000198961_ENST00000361557|hu_hu|FALSE|FALSE (ssRNA)
RNA: GGGAGUUCUACAGUCCGACGAUCUGAAAGACCAGUGUAUGCCUCUGCCUCUCUGUUUUCCAACUCAAAUACUGUAUUGCCUAAUGAUUCCUGGUAUCUACUACCUUCCACGACUUCUGCAGAAAGUUGAAGAUGGUCAUUAUCCAACAGAGGAUUGAGCAUCA
B6: chr15:31520727:31520728:-_ENSMUSG00000022234_ENSMUST00000022842|mus_mus|FALSE|FALSE (ssRNA)
RNA: GGGAGUUCUACAGUCCGACGAUCAGUUUAUUCUUCAGAUUCUCCAGGCUUACGGAUGUCAUCAAUCUUCAGAAUCAUCCUAACCAUCUGGGUGGCAAGAGAGAUCUGCUGCUUUUUGCCAAUCAAGGUUUCUAUGACAUGCUGCAACAGAGGAUUGAGCAUCA

The full ranking holds about 24,000 sequences; the median of “enrichment r” is about 0.99, and the highest 2% start at about 3.7. The list comes from a sample in which the highest values are over-represented; it also holds similar and randomly drawn sequences.

This test has as its target T1, UNK ZnF1-3. Put plainly: nsRBNS (natural sequence RNA bind-n-seq); RBNS binding buffer (assumed for nsRBNS): 25 mM Tris pH 7.5, 150 mM KCl, 3 mM MgCl2, 0.01% Triton X-100, 500 ug/ml BSA, 20 U/ml SUPERase-In, 4 C; UNK is unkempt and MSI1 is Musashi-1; names of the RNAs are library labels; protein concentration not given here; high values mean tight binding.
B1 registered a binding signal of 1.47 enrichment R. In the case of B2 it was 1.22 enrichment R.

Turning to B3, the binding signal amounted to 0.775 enrichment R. Then B4, with 1.63 enrichment R; and B5, with 0.745 enrichment R. In the case of B6 it was 0.637 enrichment R.
